An excerpt weighted towards active compounds, which were near 4.2% of everything screened.
ClpP mod = qHTS Assay for Activators of ClpP; purified B. subtilis ClpP, FRET peptide cleavage, 20 min; Potency, µM (titrated, usually from 57.5 µM), without a hit: at the top dose activity change, negative = active; 340,000 tested, 1.9% active; AID 651965, 2013; active means well fitted falling curve with a large enough effect; inconclusive means small, poorly fitted or top-dose-only effect; inactive means no such curve, though single readings can be large or run the other way; further: potency means the concentration at half of the fitted maximal effect; the source files actives as falling curves though it sought activators and does not explain the sign; nearly all actives have a fitted effect of over 65% in size
Target sequence (P80244 whole entry, looked up): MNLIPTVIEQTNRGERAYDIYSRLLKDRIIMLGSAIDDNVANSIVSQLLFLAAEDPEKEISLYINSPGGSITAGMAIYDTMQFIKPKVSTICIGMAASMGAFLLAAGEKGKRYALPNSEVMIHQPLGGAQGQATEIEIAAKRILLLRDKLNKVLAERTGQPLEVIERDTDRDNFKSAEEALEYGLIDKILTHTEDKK
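FRET quenching reversal measured ClpP activation: 10 microg/mL B. subtilis ClpP at pH 8 with the FRET-FV decapeptide, read at 430 nm after 320 nm excitation. The 20-min minus 0-min signal was scaled between DMSO/no-enzyme wells and ADEP (5.8 microM final).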
uPA generation = blocks generation of uPA at the cell surface | AID 540303 | 330,000 tested, 0.31% active | cell surface uPA generation assay, qHTS | Potency, µM (top dose mostly 38.3 µM), inactives show top-dose activity change, negative = inhibition, hits mostly inhibitors; active means well fitted inhibition curve with a large enough effect; inconclusive means small, poorly fitted or top-dose-only effect; inactive means no such curve, though single readings can be large or run the other way; tested in mouse RAW 264.7 cells; further: potency means the concentration at half of the fitted maximal effect; on the % scale 0 is the no-effect control and ±100 the full control effect; nearly all actives have a fitted effect of over 55% in size
Sfp PPTase inh = Sfp phosphopantetheinyl transferase inhibition | Potency, µM, without a hit: largest response in the series, negative = inhibition, usual class: inhibitors | Q9F4F7 | 310,000 tested, 3.5% active | Biochemical Sfp PPTase activity, qHTS;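 further: the enzyme is Sfp with the accession as filed and its product quenches rhodamine fluorescence; potency means the concentration at half of the fitted maximal effect; 0% = enzyme reaction without inhibitor and -100% = no enzyme wells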
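Sfp 15 nM + cpd, 15 min RT; start w/ rhodamine-CoA 5 uM, BHQ-2-YbbR 12.5 uM (final); 50 mM Hepes pH 7.6, 10 mM MgCl2, 0.01% NP-40, 0.01% BSA; read 525/598 nm at 0 and 30 min.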
TCR act = T cell receptor activation; Potency, µM (doses to about 9.22 µM), without a hit: at the top dose activation of IL-2 secretion, usual class: activators; 330,000 tested, under 10 active; primary human leukocytes, anti-CD3, IL-2 HTRF, 48 h; further: % of control where 0% means no effect
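TCR engagement came from a-CD3 beads alone, with compounds added to primary human leukocytes for 48 hr. Secreted IL-2 bridged europium cryptate- and d2-labelled anti-IL-2 antibodies, giving FRET emission at 665nm after 320nm excitation.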
* marks the source's active call; other numbers are inactive results; ? = inconclusive; . = no result shown; ! = not confirmed by another sample; [ ] = another dose, or the depositor's remark. Unless noted, the call rests on the fitted dose curve; in most records, active means well fitted curve in the direction sought with a large enough effect; inconclusive means small, poorly fitted or top-dose-only effect, or another doubt; inactive means no such curve, though single readings can be large; an effect the other way counts as inactive or inconclusive.

SMILES	ClpP mod	uPA generation	Sfp PPTase inh	TCR act
CCCCC/C=C\C/C=C\C/C=C\C/C=C\CCCC(=O)OCCN	.	.	63.1µM*	.
Cc1ccc(Nc2nnc(SCC(=O)NCC3CCCO3)s2)cc1C (stereo unspecified)	-0.1%	?	.	-1.2%
NC(=O)CNC(=O)[C@H](Cc1ccccc1)NC(=O)[C@H](CCCN=C(N)N)NC(=O)[C@@H](N)Cc1ccc(O)cc1	.	.	19.3%	.
NC1=N[C@H](O)[C@H]2C3O[C@]4(O)O[C@H](C(O)[C@@]2(N1)[C@@H]4O)C3(O)CO (stereo partly specified)	.	.	5.6%	.
CCOc1ccc(N2C(=O)NC(=O)/C(=C\c3ccc(N4CCCCC4)o3)C2=O)cc1	-0.5%	5.2%	-7.1%	6.0%[46.1 µM]
Oc1ccc(C[C@H]2NCCc3cc(O)c(O)cc32)cc1O	.	-10.4%	70.8µM*	-0.8%
CCC(C)C(=O)OC1C[C@@]2(C)C(c3ccoc3)OC(=O)CC23OC2(C)OC34C(OC(=O)C(C)C)[C@]3(O)C(OC(=O)C5(C)OC5C)[C@]5(C)CC3(O)[C@](C)(C5CC(=O)OC)C14O2 (stereo partly specified)	.	.	16.7%	.
C[C@H]1CC[C@H]2NCCN[C@H]2C1	.	-1.1%	100µM*	-1.3%
CCOP(=O)(OCC)C(NC(=O)c1cccc([N+](=O)[O-])c1)C(Cl)(Cl)Cl (stereo unspecified)	31.6µM*	3.5%	8.6%	-1.4%
O=c1c2ccccc2[se]n1-c1ccccc1	-0.6%	?	0.794µM*	-0.1%
CN1/C(=C\C=Nc2ccccc2)C(C)(C)c2ccccc21	0.1%	-13.1%	79.4µM*	0.0%
O=C(Nc1ccc(Cl)cc1)O/N=C(\c1ccccc1)c1ccccn1	-1.0%	-5.9%	39.8µM*	-0.1%
CCC(C)N1C(=O)/C(=C\c2ccc(N3CCCCCC3)cc2)C(=O)NC1=S (stereo unspecified)	-2.8%	-2.8%	?	-1.0%[46.1 µM]
Cc1ccc2cc(C=C(C#N)C#N)c(Cl)nc2c1	15.1%	-9.9%	56.2µM*	-1.4%[46.1 µM]
Cc1ccc(-n2sc3ccccc3c2=O)cc1	1.1%	-13.5%	1.26µM*	-4.8%[46.1 µM]
O=C(O)/C=C/CO	.	.	16.7%	.
O=C1C=CC(=O)C(Cl)=C1	.	.	3.98µM*	.
Cc1ccc(N2C(=O)NC(=O)/C(=C/c3ccc(OC(=O)c4cccs4)cc3)C2=O)cc1	3.1%	1.7%	44.7µM*	-4.3%
CC=C1C2C=C(C)CC1(N)c1ccc(=O)[nH]c1C2 (stereo unspecified)	.	.	17.2%	.
C=CCN1C(=O)/C(=C/c2ccc(Br)s2)C(=O)NC1=S	1.1%	-3.9%	39.8µM*	2.5%
CCCCC/C=C\C/C=C\C/C=C\C/C=C\CCCC(=O)NCCc1ccc(O)c(O)c1	.	.	44.7µM*!	.
O=C1NCN(c2ccccc2)C12CCN(CCCC(c1ccc(F)cc1)c1ccc(F)cc1)CC2	-1.7%	?	79.4µM*!	-6.9%
Cc1cccc(-n2c(=S)[nH]c3ccccc3c2=O)n1	-1.0%	1.3%	50.1µM*	3.1%
O=C(N/N=C/c1c(O)n(CCC2=CCCCC2)c(=O)[nH]c1=O)c1ccccc1	-18.6%	0.3%	9.5%	-0.2%[46.1 µM]
Cc1c(OC(=O)N(C)C)ccc2c1O/C(=C\c1ccco1)C2=O	.	4.1%	79.4µM*	-1.5%
SMILES	ClpP mod	uPA generation	Sfp PPTase inh	TCR act
CCc1cn(C2CC(O)C(CO)O2)c(=O)[nH]c1=O (stereo unspecified)	0.3%	10µM*	.	-2.9%
CCN(CC)c1ccc(NC(=O)c2cccc(C)c2)cc1S(=O)(=O)Nc1ccccc1OC	-9.7%	7.5%	12.6µM*	-2.1%
CC(=O)c1ccc(-c2cccc(-c3nc4ccccn4c3NC3CCCCC3)c2)cc1	-0.5%	?	.	-0.4%
COC(=O)[C@H]1[C@H](c2ccccc2)C(=O)[C@@]2(O)c3ccccc3O[C@@]12c1ccccc1	.	.	10.6%	.
CCCCC[C@@H](/C=C/C=C\CCCCCCCCCC(=O)O)OO	.	.	1.9%	.
O=c1[nH]c(=S)[nH]c(O)c1C(c1ccccn1)c1c(O)[nH]c(=S)[nH]c1=O	.	3.6%	25.1µM*	-3.7%
CCCCC1C(=O)NC(=S)NC1=O	.	.	10µM*	-2.5%[46.1 µM]
COc1cc2c(cc1O)C(CCc1ccc(Cl)cc1)N(C)CC2 (stereo unspecified)	.	.	8.4%	.
CCCCC/C=C\C/C=C\CCCCCCCCCC(=O)NCCO	.	.	-2.3%	.
CCN1C[C@]2(COC(=O)c3ccccc3N3C(=O)CC(C)C3=O)CC[C@H](OC)[C@@]34C5C[C@@H]6[C@@H](OC)C[C@@](O)(C5[C@H]6OC)[C@](O)([C@@H](OC)C23)[C@@H]14 (stereo partly specified)	.	.	7.6%	.
O=C1NC(=O)C(Sc2ccccc2[N+](=O)[O-])C(=O)N1	.	5.7%	20µM*	9.0%
CCN(CC)C(=O)Cn1cc(/C=C2\C(=O)NC(=O)N(c3ccccc3F)C2=O)c2ccccc21	-5.3%	-9.0%	?	-0.5%
c1ccc(Nc2ccc(Nc3ccccc3)cc2)cc1	?	6.31µM*	.	6.0%
CC(C)Cn1c(O)c(N=NC(=O)c2cccc(S(=O)(=O)N3CCCCC3)c2)c2ccccc21	-1.2%	?	1.7%	4.3%[46.1 µM]
CN1CC[C@@]2(C)c3cc(OC(=O)Nc4ccccc4)ccc3N(C)[C@@H]12	.	.	14.1%	.
CC(C)N(C(=O)CCl)c1ccccc1	-0.9%	6.31µM*	2.6%	-3.9%
Cc1ccc(C(=O)N[C@@H](C)CN2C3=NC[C@H](Cc4ccccc4)N3C[C@H]2Cc2ccc(O)cc2)cc1Br	-0.4%	?	56.2µM*	-1.6%
CC(C)NC(=O)N1CCC2(CC1)CCN(C(=O)Oc1ccccc1)CC2	.	.	15.3%	.
COc1cc2c(cc1O)C[C@H]1c3c(cc(OC)c(O)c3-2)CCN1C	.	.	-31.6%	.
O=C1NC(=O)C(=Cc2ccco2)C(=O)N1	.	1.1%	.	-2.8%
O=C(O)CCC(=O)NCCC1=c2ccccc2=N/C1=C\c1c(O)n(Cc2ccc(F)cc2)c(=S)[nH]c1=O	.	-2.0%	35.5µM*	5.7%
c1ccc(CN2CCC3(CCNCC3)CC2)cc1	.	.	-11.7%	.
Cc1ccc(Cl)cc1N1CCN(CCN)CC1	1.0%	4.0%	11.2%	5.7%
Cc1cccc(C)c1OCc1n[nH]c(=S)n1N	2.9%	14.1%	50.1µM*	-7.1%
C[C@@H]1CNC(=O)c2c(C(=O)Nc3cccc(Cl)c3)ncn21	3.0%	.	.	.
C[C@H]1CCC/C=C/C2C[C@H](O)CC2[C@H](O)/C=C/C(=O)O1 (stereo partly specified)	-1.8%	0.316µM*	22.5%	2.9%
